# TDP1 cell noCPT: qHTS for Inhibitors of human tyrosyl-DNA phosphodiesterase 1 (TDP1): qHTS in cells in absence of CPT; AID 686978, 2013; Potency, µM (titrated, usually from 46.2 µM), for inactives: at the highest dose activity change, negative = growth inhibition, hits mostly inhibitors; 420,000 tested, 15% active; DT40 Tdp1-/- hTDP1 cells, no CPT, ATP luminescence, 48 h; note: potency is the fitted concentration of half-maximal effect; nearly all actives have a fitted effect of over 55% in size
#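 No-CPT arm: Tdp1-/-;hTDP1 DT40 cells (400/well) plus compounds, incubated ≥48 hr at 37 °C. Readout CellTiter-Glo luminescence.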
# HT1080 IDH1KD tx: HT-1080 IDH1 knockdown cell toxicity (counter line) | 360,000 tested, 2% active | HT-1080 IDH1 knockdown viability, ATP luminescence, 48 h | Potency, µM (top dose mostly 46.1 µM), for the others: at the top dose activity, negative = toxicity, most hits filed as cytotoxic | AID 686971;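 note: potency is the fitted concentration of half-maximal effect; 0% = DMSO wells and -100% = cell-free medium wells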
#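 Assay cells: HT-1080 with IDH1 knockdown, 750 per well, RPMI/5% FBS. Exposure: 48 h at 37 °C following 2 h pre-incubation. Read: CellTiter-Glo luminescence; fitted concentration-response, curve class assigned.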
# HT1080NT lethal: kills 2HG-producing HT-1080-NT fibrosarcoma cells | Potency, µM (series often up to 46.1 µM), for the others: at the top dose activity, negative = less viability, actives largely listed as cytotoxic | 360,000 tested, 1.6% active | AID 686970 | HT-1080-NT fibrosarcoma viability, CellTiter-Glo ATP luminescence, 48 h;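 note: NT is the 2HG producing partner of a matched IDH1 knockdown line; potency is the fitted concentration of half-maximal effect; 0% = DMSO-treated cells and -100% = media-only wells without cells; nearly all actives have a fitted effect of over 55% in size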
#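 Viability of the 2HG-overproducing fibrosarcoma line after 48 hours of compound exposure at 37 degrees C was determined by luminescence with CellTiter-Glo, and concentration-effect curves were then fitted and categorized.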
# IL-1B inflam inh: inflammasome signaling inhibition, IL-1 beta readout; THP-1 LPS/ATP IL-1B secretion, AlphaLISA, 16 h; active compounds read low; activity change, % at 57.5 µM; 360,000 tested, 4.7% active; AID 743279; in the data active = activity change below about -50%; inconclusive = mostly about -30% to -49%
#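 THP-1 cells pretreated 1 hr with compounds (up to 57.5 uM final), then stimulated with LPS (250 ng/mL final) plus ATP (1.25 mM final); secreted IL-1B measured by AlphaLISA after 16 hr, decreased signal indicating inhibition.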
# TDP1 cell CPT: DT40-hTDP1 cell growth loss with CPT. chicken DT40 Tdp1-/-;hTDP1 cells + 20 nM CPT, ATP luminescence, 48 h. 420,000 tested, 12% active. AID 686979. Potency, µM (titrated, usually from 46.2 µM), without a hit: at the top dose activity change, negative = growth inhibition, most hits filed as inhibitors; note: potency is the fitted concentration of half-maximal effect; nearly all actives have a fitted effect of over 55% in size
#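 Cell growth measured by CellTiter-Glo luminescence after a minimum 48 h, 37 C compound exposure with 20 nM CPT in Tdp1-knockout DT40 cells stably expressing hTDP1, seeded 400/well; qHTS titration format.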
# Starred values were filed as active, the others as inactive; ? = inconclusive; / = no result given. Shown are actives, neighbours in structure and some others; about 19% of the full set was active somewhere. Unless noted, calls come from the whole dose curve; as a rule, active = well fitted curve in the direction sought with a large enough effect; inconclusive = small, poorly fitted or top-dose-only effect, or another doubt; inactive = no such curve, though single readings can be large; an effect the other way counts as inactive or inconclusive. Unless noted, % is set by controls: 0 for no effect and ±100 for the full control effect.
SMILES,TDP1 cell noCPT,HT1080 IDH1KD tx,HT1080NT lethal,IL-1B inflam inh,TDP1 cell CPT
C#CCOc1ccc(Cl)cc1/C=C1/C(=O)ON=C1C,?,-9%,-29%,50,23µM*
CCn1c(SCc2nc3scc(-c4ccccc4)c3c(=O)[nH]2)nnc1-c1cccs1,21µM*,?,?,1,21µM*
O=C(Cn1ncc2c3ccccc3n(Cc3ccc(F)cc3)c2c1=O)N1CCN(c2ncccn2)CC1,16µM*,-3%,0%,-3,18µM*
COc1ccc(Cl)cc1-c1cc(C(=O)NCC2CCCCC2)[nH]n1,12µM*,?,?,3,8.2µM*
COc1cccc(CNC(=O)c2cc3c(c(-c4cccc(-c5cccc(C#N)c5)c4)n2)[C@H](CCO)N(S(=O)C(C)(C)C)C3)c1 (stereo partly drawn),15µM*,8%,7%,-17,?
COc1ccc(NC(=O)Nc2nc3c(s2)CCCC3)cc1,23µM*,11%,5%,-52*,?
CCOc1ccc(-c2ccc(C3=CC(=O)C[C@H](c4ccc(F)cc4)C3)cc2)cc1,-1%,12%,20%,-2,-2%
CCCOc1ccc(F)cc1-c1cc(C(=O)Nc2ccccc2)[nH]n1,?,27%,10%,-6,1%
CCC(CC)c1nnc(NC(=O)c2ccc3ccccc3n2)s1,11µM*,-23%,-18%,4,?
COc1ccc(C(=O)Nc2nc(CC(=O)NCCc3ccccc3)cs2)cc1,?,0%,1%,-52*,?
Cc1ccc(C(=O)N2CCN(C3c4cccc5cccc(c45)C3NS(=O)(=O)c3ccccc3)CC2)cc1 (stereo not drawn),?,1%,-4%,0,?
Cc1nc2ccc([N+](=O)[O-])cc2c(=O)n1Cc1ccc(Br)cc1,?,4%,-1%,24,?
C=C(C)Cn1c(SCC(=O)N/N=C/c2c(O)ccc3ccccc23)nc2ccccc2c1=O,6.5µM*,-3%,-6%,28,7.3µM*
O=C1NC[C@@H](Cc2ccc(O)cc2)N(CCc2cccc3ccccc23)C1=O,-13%,3%,7%,-21,-2%
COc1ccc(C2(CNC(=O)c3cccc([N+](=O)[O-])c3)CCCCC2)cc1OC,10µM*,-7%,-4%,-7,16µM*
COC(=O)c1ccccc1NC(=O)Cn1nc(C)c2nn(-c3ccc(Cl)cc3)c(C)c2c1=O,26µM*,/,/,/,21µM*
Cc1cc(C)c(Cn2c3ccccc3c3cnn(CC(=O)NCCN4CCOCC4)c(=O)c32)c(C)c1,?,-14%,3%,-10,?
COCCN(Cc1ccccc1)C(=O)c1cccc(S(=O)(=O)N2CCCc3ccccc32)c1,9.2µM*,-28%,-20%,25,13µM*
COc1cc(/C=C/C(=O)OC(C)C(=O)c2ccccc2)cc(OC)c1OC (stereo not drawn),15µM*,13%,-2%,-7,21µM*
O=C(O)CSc1nnc(-c2ccncc2)n1Cc1ccccc1,1%,23%,22%,-8,-15%
Cc1nc(SCC(=O)c2cc(C)n(C3CC3)c2C)c2ccccc2n1,7.3µM*,2%,5%,8,8.2µM*
C=C1C2=C(C(=O)N1OC)[C@@H](O)[C@@](C)(O)[C@@H](CCCCC)O2,13µM*,?,?,-83*,15µM*
CC(C)CCNC(=O)CCCC1=NS(=O)(=O)c2ccccc2N1,?,2%,?,6,-6%
COc1cccc(C2C([N+](=O)[O-])=C(N)Oc3cc(C)oc(=O)c32)c1 (stereo not drawn),-4%,0%,5%,-1,1%
COc1cccc(NC(=O)CN(C)C(=O)C(Sc2ccccc2)c2ccccc2)c1 (stereo not drawn),?,-19%,0%,-4,-25%
O=C(NCCCN1CCN(CCCNC(=O)c2cccc(Cl)c2)CC1)c1cccc(Cl)c1,?,1%,-1%,-57*,18µM*

# Source: PubChem BioAssay (National Center for Advancing Translational Sciences (NCATS))
